Screening data deposited in PubChem by National Center for Advancing Translational Sciences (NCATS).
D2 ag-1 = agonists of human D2 dopamine receptor; HEK293 T-REx D2 cells, calcium flux agonist mode; activation, % at 2 µM; hit rate 0.53% among 340,000; AID 485358;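 active = activation over 3 SD above normal in the single-dose calcium agonist read, cut at about 30% in these data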; note: 0% is about no effect
Target sequence (P14416 whole entry, looked up): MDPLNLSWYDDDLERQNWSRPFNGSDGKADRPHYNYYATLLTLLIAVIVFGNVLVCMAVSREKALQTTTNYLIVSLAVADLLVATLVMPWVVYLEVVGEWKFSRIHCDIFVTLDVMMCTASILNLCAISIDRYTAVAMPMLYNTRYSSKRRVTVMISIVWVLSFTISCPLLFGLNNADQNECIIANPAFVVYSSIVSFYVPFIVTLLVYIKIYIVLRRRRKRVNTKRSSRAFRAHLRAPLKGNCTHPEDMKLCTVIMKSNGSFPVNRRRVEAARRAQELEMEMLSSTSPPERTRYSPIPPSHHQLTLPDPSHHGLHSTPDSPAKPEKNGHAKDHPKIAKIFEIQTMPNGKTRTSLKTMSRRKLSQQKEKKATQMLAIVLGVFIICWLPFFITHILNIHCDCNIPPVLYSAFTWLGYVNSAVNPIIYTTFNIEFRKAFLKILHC
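Tetracycline-induced HEK293 T-REx cells with force-coupled D2 receptor, plated overnight at 30 C, loaded with no-wash calcium dye. After a 10 s baseline, compound was pin-added and calcium flux read kinetically for 180 s; calcium rises flagged agonists.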
D2 antag = D2 dopamine receptor (human) antagonism. HEK293 TREx D2 cells, calcium flux, dopamine EC80. inhibition, % at 10 µM. hit rate 2% among 340,000. P14416; in the data active = inhibition above about 30%; inactive = below that, where a call was filed; note: 0% is about no effect
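Antagonism is scored as inhibition of an EC80 dopamine-evoked calcium signal in a force-coupled, tetracycline-inducible HEK293 T-REx D2 line, with compound present 180 s before agonist.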
D2 PAM-1 = positively modulates the human D2 dopamine receptor allosterically | potentiation, % at 10 µM | P14416 | HEK293 T-REx D2, calcium flux, EC20 dopamine potentiation | hit rate 0.34% among 340,000;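 active = potentiation over 3 SD above the plate norm, cut at about 30% in these data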; note: 0% is about no effect
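Tetracycline-induced HEK293 T-REx cells force-coupled to calcium signalling expressed D2; compounds were pin-added after a 10 s baseline, read kinetically 180 s, then an EC20 dopamine challenge followed with a further 180 s calcium read.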
D2 PAM-2 = potentiates the human D2 dopamine receptor allosterically; AID 624464; DiscoveRx D2 beta-arrestin cells, luminescence, 90 min; 100% = 57 uM dopamine signal; potentiation, % (concentration not given with the values); hit rate 0.23% among 360,000; in the data active = potentiation above about 50%; inconclusive = mostly about 30% to 49%
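PathHunter D2 cells, attached overnight at 37 deg C, received compound in DMSO plus dopamine at EC20 (50 nM final) for 90 min at 37 deg C. Beta-arrestin recruitment was read as luminescence after 1 h with detection reagent at ambient temperature.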
D2 ag-2 = agonists of human D2 dopamine receptor (beta-arrestin) | activation, % (no concentration beside the values) | P14416 | AID 624465 | DiscoveRx PathHunter D2 beta-arrestin, luminescence, 90 min; 100% = 57 uM dopamine signal | hit rate 0.084% among 360,000; in the data active = activation above about 40%; inconclusive = between about 15% and that limit
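DiscoveRx PathHunter D2 beta-arrestin cells (2,100/well) attached overnight, then compound-stimulated 90 min at 37 C in HBSS/10 mM HEPES/0.1% Tween-20 buffer; beta-galactosidase complementation read by luminescence after 1 h at ambient temperature. Dopamine 57 uM final (EC100) as control.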
* hit, by the source's call. Sampled rows, rich in hits. Any-hit rate of the full collection: about 2.4%.

COc1cc(/C=N/NC(=O)c2ccc(N(C)S(=O)(=O)c3ccccc3)cc2)cc(OC)c1OC was read as D2 ag-1 0, D2 antag -3, D2 PAM-1 -3, D2 PAM-2 -4 and D2 ag-2 2.
Cc1nc2ncccn2c1-c1csc(NCc2ccco2)n1 was read as D2 ag-1 0, D2 antag 1, D2 PAM-1 38*, D2 PAM-2 -20 and D2 ag-2 1.
Screening COc1ccccc1NC(=O)Cn1c(C)cc(C)c(C#N)c1=O returned D2 ag-1 0 and D2 PAM-1 4.
For Cc1cc(OCC(=O)NCCN2CCOCC2)c2c(C)c(C)c(=O)oc2c1 the results were D2 ag-1 0, D2 antag -9, D2 PAM-1 33*, D2 PAM-2 -2 and D2 ag-2 -2.
For Cc1c(C)n(C(=O)CN2CCN(c3ccccc3)CC2)c2ccccc12 the results were D2 ag-1 1, D2 antag -7, D2 PAM-1 19, D2 PAM-2 -9 and D2 ag-2 -4.
For Cc1[nH]c2ccccc2c1/C=N/Nc1ccc(F)cc1F the results were D2 ag-1 1, D2 antag 31* and D2 PAM-1 1.
CC(C)CC(=O)Nc1ccccc1N1CCN(C(=O)c2ccccc2)CC1 was read as D2 ag-1 0, D2 antag 23, D2 PAM-1 20, D2 PAM-2 62* and D2 ag-2 4.
`C=C(C)CSc1nc2c(c(=O)[nH]c(=O)n2C)n1CCC(C)C` gave D2 ag-1 -1, D2 antag -4, D2 PAM-1 34*, D2 PAM-2 -3 and D2 ag-2 -2.
Screening Nc1cc(Cl)ccc1C(=O)OCC(=O)NC1CCCCCCC1 returned D2 ag-1 0, D2 antag 35*, D2 PAM-1 0, D2 PAM-2 5 and D2 ag-2 4.
Screening Cc1ccccc1-c1nc(CS(=O)(=O)CC(=O)Nc2cccc(C(F)(F)F)c2)c(C)o1 returned D2 ag-1 0 and D2 PAM-1 -6.
For CCCC(=O)C1=C(c2ccc(C)cc2)N(C(=O)CCC)n2cnnc2S1 the results were D2 ag-1 0 and D2 PAM-1 -10.
Screening CCC(C)N1C(=O)/C(=C/c2c(NCCCOC(C)C)nc3c(C)cccn3c2=O)SC1=S (stereo not given) returned D2 ag-1 34*, D2 antag 25, D2 PAM-1 20, D2 PAM-2 -3 and D2 ag-2 -3.
For Cn1c(CN2CCOCC2)c(C#N)c2ccccc21 the results were D2 ag-1 0, D2 antag 1, D2 PAM-1 1, D2 PAM-2 -11 and D2 ag-2 -1.
Screening CN(c1ccccc1)c1nc(N)c([N+](=O)[O-])c(N2CCCCCC2)n1 returned D2 ag-1 0, D2 antag 6, D2 PAM-1 4, D2 PAM-2 -12 and D2 ag-2 0.
Screening CCOC(=O)c1c(C)[nH]c(N=Nc2cccc(C)c2)c1C returned D2 ag-1 1, D2 antag 33*, D2 PAM-1 13, D2 PAM-2 -20 and D2 ag-2 -3.
Screening COc1ccc(OCC(=O)Nc2ccc(NC(=O)c3cccs3)cc2)cc1 returned D2 ag-1 -1, D2 antag -11, D2 PAM-1 32*, D2 PAM-2 -6 and D2 ag-2 0.
`COc1ccc(C2C(C(=O)NCc3ccco3)CCC(=O)N2c2ccc(OC)cc2)cc1` (stereo not given) gave D2 ag-1 0, D2 antag 38*, D2 PAM-1 3, D2 PAM-2 -12 and D2 ag-2 -1.
For CC(c1ccco1)N(C(=O)c1ccc(Cl)s1)c1ccccn1 (stereo not given) the results were D2 ag-1 34*, D2 antag -33, D2 PAM-1 -6, D2 PAM-2 5 and D2 ag-2 8.
For COCCNC(=O)CN(c1cc(Cl)ccc1OC)S(=O)(=O)c1ccc(C)c([N+](=O)[O-])c1 the results were D2 ag-1 0, D2 antag 59*, D2 PAM-1 -4, D2 PAM-2 -6 and D2 ag-2 -4.
Cc1noc(C)c1S(=O)(=O)N1CCN(c2ccccc2)CC1 was read as D2 ag-1 1, D2 antag 38*, D2 PAM-1 0, D2 PAM-2 -7 and D2 ag-2 -7.
Cc1ccc(CN(Cc2ccco2)c2cnc(S(C)(=O)=O)nc2C(=O)Nc2ccccc2Br)o1 was read as D2 ag-1 -2 and D2 PAM-1 -4.
CCC(=O)NCCn1c(C)cc2ccccc21 was read as D2 ag-1 1, D2 antag -14, D2 PAM-1 9, D2 PAM-2 -3 and D2 ag-2 0.
COCCn1c(C)cc(C(=O)Cn2nc(C(=O)O)c3ccccc3c2=O)c1C was read as D2 ag-1 1, D2 antag 32*, D2 PAM-1 -1, D2 PAM-2 -8 and D2 ag-2 3.
For O=C(O)c1nn(CCOc2c(Cl)cccc2Cl)c(=O)c2ccccc12 the results were D2 ag-1 -1, D2 antag 4, D2 PAM-1 45*, D2 PAM-2 -2 and D2 ag-2 3.
Screening O=C(C1CCC(CNS(=O)(=O)c2cccc3cccnc23)CC1)N1CCCC1 (stereo not given) returned D2 ag-1 -2, D2 antag 11, D2 PAM-1 -4, D2 PAM-2 -3 and D2 ag-2 1.
CCCCNc1c(-c2ccc(SC3CCCCC3)c(OC)c2)nc2ccc(C)cn12 was read as D2 PAM-2 2 and D2 ag-2 7.
For O=C(Nc1ccccc1N1CCN(C(=O)c2ccccc2)CC1)c1cc2ccccc2o1 the results were D2 ag-1 -1, D2 antag 63*, D2 PAM-1 -20, D2 PAM-2 -6 and D2 ag-2 3.
`CC(=O)c1cccc(NC(=S)N2CCC(Cc3ccccc3)CC2)c1` gave D2 ag-1 0, D2 antag 8, D2 PAM-1 -8, D2 PAM-2 -17 and D2 ag-2 -2.
`N/C(Cc1ccc(Cl)cc1)=N\OC(=O)c1ccccc1` gave D2 ag-1 -2, D2 antag 15, D2 PAM-1 -5, D2 PAM-2 68* and D2 ag-2 inconclusive.
`O=C(/C=C/c1cccc(Br)c1)NC1CCN(Cc2ccccc2)CC1` gave D2 ag-1 1, D2 antag 72*, D2 PAM-1 -25, D2 PAM-2 -24 and D2 ag-2 -2.
For CC(C)CCN1CCN(Cc2cccs2)CC1CCO (stereo not given) the results were D2 ag-1 14, D2 antag 31*, D2 PAM-1 -20, D2 PAM-2 -18 and D2 ag-2 1.
`CCN1CCN(C(=O)c2ccc3c(c2)N(Cc2ccccc2)C(=O)c2ccccc2S3=O)CC1` (stereo not given) gave D2 ag-1 1, D2 antag 27, D2 PAM-1 -22, D2 PAM-2 -15 and D2 ag-2 -3.
